# Source: PubChem
# A selection: hits, their analogues and other compounds. The true share with any hit is near 21%.
# Pf growth 48h: Primary qHTS for delayed death inhibitors of the malarial parasite plastid, 48 hour incubation. Potency, µM (series often up to 28.7 µM), without a hit: at the top dose activity change, negative = inhibition, usual class: inhibitors. P. falciparum luciferase growth in erythrocytes, 48 h. 310,000 tested, 5.9% active; note: potency is the fitted concentration of half-maximal effect; % is set by controls: 0 for no effect and ±100 for the full control effect
#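 Luciferase-expressing parasites in RBCs, 2% Hct / 0.1% parasitemia final; RPMI 1640 + 0.5% Albumax; 37 C, 5% CO2, one generation; luminescence read-out, lower signal = inhibition.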
# CHX counter: Cycloheximide Counterscreen for Small Molecule Inhibitors of Shiga Toxin. max response, %. cell reporter, cycloheximide protein synthesis inhibition counterscreen. 300,000 tested, 12% active; in the data active = max response mostly above about 13%, no sharp cut-off; inactive = mostly below about 14%; note: read at 38.3 µM for the half of the compounds with a filed dose; 0% is about no effect
# FBPA Giardia inh: qHTS Assay for Inhibitors of Fructose-1,6-bisphosphate Aldolase from Giardia Lamblia. AID 2451, 2010. Potency, µM (titrated, usually from 59.6 µM), for the others: at the highest dose activity, negative = inhibition, usual class: inhibitors. A8B2U2. purified Giardia FBPA. 290,000 tested, 0.71% active; note: potency is the fitted concentration of half-maximal effect; % is set by controls: 0 for no effect and ±100 for the full control effect; nearly all actives have a fitted effect of over 55% in size
# Target sequence (A8B2U2 whole entry, looked up): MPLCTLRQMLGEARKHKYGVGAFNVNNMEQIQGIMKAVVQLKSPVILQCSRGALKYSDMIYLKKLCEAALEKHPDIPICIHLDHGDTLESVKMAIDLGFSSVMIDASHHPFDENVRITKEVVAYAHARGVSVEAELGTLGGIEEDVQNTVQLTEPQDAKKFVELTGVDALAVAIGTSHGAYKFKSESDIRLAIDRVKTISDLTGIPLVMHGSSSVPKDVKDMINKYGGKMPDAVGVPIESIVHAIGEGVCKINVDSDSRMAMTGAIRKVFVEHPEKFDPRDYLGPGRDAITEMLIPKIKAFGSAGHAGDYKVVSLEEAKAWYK
#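 Giardia FBPA (40 nM reagent) was preincubated 10 min at RT with compound (up to 57.5 uM final), then substrate plus GAPDH/TPI/NAD/arsenate coupling system with diaphorase/resazurin was added; resorufin fluorescence (525/598 nm) was read after 20 min.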
# Shiga toxin inh: A qHTS for Small Molecule Inhibitors of Shiga Toxin | Vero cells, Shiga toxin protein synthesis inhibition reporter | inhibition, % at 38.7 µM | 290,000 tested, 9.2% active | AID 2315, 2010; in the data active = inhibition mostly above about 28%, no sharp cut-off; inactive = mostly below about 43%; note: 0% is about no effect
# Pf growth 96h: Primary qHTS for delayed death inhibitors of the malarial parasite plastid, 96 hour incubation. P. falciparum luciferase reporter growth, 96 h. Potency, µM (series often up to 28.7 µM), for inactives: at the top dose activity change, negative = inhibition, most hits filed as inhibitors. 320,000 tested, 6.9% active. AID 504834, 2011; note: potency is the fitted concentration of half-maximal effect; % is set by controls: 0 for no effect and ±100 for the full control effect
#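 Luminescence readout: decreased luciferase signal marks inhibited growth of reporter-expressing P. falciparum in infected red cells (2% hematocrit, 0.05% parasitemia final), exposed to compound two generations (96 h, 37 C, 5% CO2).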
# NS1 inh: qHTS Assay for Inhibitors of Influenza NS1 Protein Function; Potency, µM (highest dose often 46.1 µM), inactives show top-dose activity, positive = more growth; 270,000 tested, 0.4% active; AID 2326, 2010; calls by dose curve; note: potency is the fitted concentration of half-maximal effect; actives are rising curves; nearly all actives have a fitted effect of over 50% in size
#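 Compounds were scored for reversing the slow growth caused by influenza A NS1 in S. cerevisiae, measured by optical density at 600 nm. Assay medium contained 2% galactose at pH 6.0; NS1-free yeast of the same strain were the positive control.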
# * hit, by the source's call; i = inactive; ? = inconclusive; . = no result shown; [ ] = remark or other dose. Unless noted, calls come from the whole dose curve; as a rule, active = well fitted curve in the direction sought with a large enough effect; inconclusive = small, poorly fitted or top-dose-only effect, or another doubt; inactive = no such curve, though single readings can be large; an effect the other way counts as inactive or inconclusive.
SMILES,Pf growth 48h,CHX counter,FBPA Giardia inh,Shiga toxin inh,Pf growth 96h,NS1 inh
O=C(c1ccc(F)cc1)N1CCN(S(=O)(=O)c2ccc(Br)cc2)CC1,-3.4%,-2.0,.,-4.8,?,1.8%
CCC(C)(C)NC(=O)CN(C(=O)CNS(=O)(=O)c1ccccc1)c1ccc2c(c1)OCCO2,-20.4%,0.7,3.7%,-8.9,22.3%,-2.5%
CCN(CC)CCN(C(=O)c1cc2c(ccc3ccccc32)oc1=O)c1nc2cc3c(cc2s1)OCCO3,93.9%,21.3*,-16.4%,11.4,-14.6%,-7.4%
Cc1ccc(C(=O)Nc2cccc(NC(=O)c3cccs3)c2)c(C)c1,?,3.9,5.6%,21.3,11.7µM*,-50.7%
O=C(COc1cccc(C(F)(F)F)c1)NNC(=O)Cc1ccc(S(=O)(=O)N2CCOCC2)s1,13.1µM*,.,.,.,?,.
CNC(=O)c1c[nH]c2ccc(S(=O)(=O)Nc3cccc(SC)c3)cc2c1=O,-2.7%,-1.9,16.7%,-4.5,57.8%,7.7%
CCNc1nc(SCC(=O)OC)nc(N2CCOCC2)n1,-5.4%,-2.6,1.1%,-7.6,34.5%,-7.6%
COc1ccc(-n2nc(C(=O)NCC(=O)NCCCN3CCOCC3)c3ccccc3c2=O)c(OC)c1,-5.6%,-2.4,7.2%,-11.0,-52.3%,-12.1%
Cc1cc(C)c(S(=O)(=O)/N=C2\C=C(Nc3ccc(C(=O)O)cc3)C(=O)c3ccccc32)c(C)c1,9.28µM*,6.4,?,23.5,18.0%,-12.1%
NC(N)=NCCC[C@@H](N)C(=O)NCC(=O)N[C@@H](CC(=O)O)C(=O)N[C@@H](Cc1c[nH]c2ccccc12)C(=O)O,.,-7.3,15.0%,-14.2,.,.
COc1ccccc1C(C#N)c1cccc(Cl)n1 (stereo not given),-14.4%[0.00184 µM],-5.8,0.9%,-1.3,-9.8%,3.0%
Cc1ccc(NC(=O)COC(=O)c2ccc(S(=O)(=O)N3CCCC3)cc2)cc1,27.8%,.,.,.,32.1%,.
Cc1nnc(NC(=O)c2cccc(S(=O)(=O)N3CCc4ccccc43)c2)s1,-12.0%,-4.7,28.9%,-18.8,.,11.1%
COc1ccc2nc(-c3cccc(N)c3)[nH]c2c1,320.0%,18.3*,?,32.3,35.3%,15.0%
COC(=O)c1ccc(C(NC(=O)OCc2ccccc2)/C(I)=C/[C@@H](C)C(=O)NCc2ccc(C)o2)cc1 (stereo not given in full),.,.,-6.3%,.,.,.
COc1cccc(NC(=O)COc2ccc(C(=S)N3CCN(C)CC3)cc2OC)c1,?,0.9,-6.7%,10.8,?,23.0%
Cc1ccccc1-c1ccc2ncnc(NCc3cccnc3)c2c1,.,.,2.9%,.,.,.
N/C(Cc1ccccc1)=N\OC(=O)c1cccc2ccccc12,3.29µM*,28.7*,-2.3%,63.9*,4.65µM*,-55.1%
CN(CCC1CCCCO1)C(=O)CCc1nnc(CCCCc2ccccc2)o1 (stereo not given),-21.5%,17.3*,1.7%,32.9,11.1%,-4.6%
CCN(CC(=O)Nc1ccccc1C(F)(F)F)C(=O)C1=COCCO1,?,.,.,.,7.6%,.
Cc1cc(-c2ccc(C)c(S(=O)(=O)NCCCN3CCCCCC3)c2)on1,14.7µM*,1.4,.,2.9,?,5.8%
O=C(/C=C/c1cccc2ccccc12)N1CCOCC1,81.8%,32.3*,0.9%,85.6*,106.9%,-4.3%
FC(F)(F)c1cc(-c2ccccc2)nc(NCc2cccnc2)n1,3.7µM*,-3.1,0.6%,-13.7,?,-13.0%
Cc1ccc(-c2nnn(CC(=O)N3CCC(C)CC3)n2)o1,.,12.6,-0.7%,22.4,37.1%,2.8%
CN(C)CCN(C(=O)c1cccc2ccccc12)c1nc2cc3c(cc2s1)OCO3,9.28µM*,12.4,?,25.3,?,-14.4%
SMILES,Pf growth 48h,CHX counter,FBPA Giardia inh,Shiga toxin inh,Pf growth 96h,NS1 inh
Cc1cc(NCCOCCO)n2c(nc3ccccc32)c1C#N,?,4.5,-13.8%,-13.9,1.85µM*,1.3%
COC(=O)C1CC(c2ccc(Cl)cc2)=NO1 (stereo not given),2.1%,-4.0,0.7%,-15.8,-1.5%,.
CCc1nc(N2CCC(C)CC2)c2oc3ccccc3c2n1,?,-4.8,4.1%,-18.7,-2.7%[5.75 µM],-110.2%
C=C1CCN(C(CC(C)C)C(=O)NCc2ccc(Cl)c(Cl)c2)S(=O)(=O)c2ccccc21 (stereo not given),.,-2.2,-9.9%,-8.7,.,.
COc1ccccc1/C=C1/SC(=S)N(C(C)C(=O)NC2C=CS(=O)(=O)C2)C1=O (stereo not given),?,18.7*,.,19.5,?,14.7%
CCn1cc(CN2N=C(C)CC2c2ccccc2)c(C)n1 (stereo not given),14.9%,-4.3,1.8%,-9.9,?,-8.0%
Cc1ccc(C)c(OCC(=O)N(C)CC(=O)Nc2ccc(Cl)c(C(F)(F)F)c2)c1,11.7µM*,.,.,.,?,.
COc1ccc(N2C(=O)C3CCCN3C2c2ccc(C)o2)cc1 (stereo not given),-9.3%,-5.7,0.6%,-1.3,3.0%,3.9%
CS(=O)(=O)Nc1cccc(-c2ccc3ncnc(Nc4ccc(F)cc4)c3c2)c1,.,.,-13.9%,.,.,.
Cc1cc(C(=O)N/N=C\c2cc(C(C)(C)C)c(O)c(C(C)(C)C)c2)n[nH]1,-17.4%,-3.0,4.9%,4.0,9.5%,-7.4%
Cc1ccc(-c2nc3n(n2)Cc2ccccc2-3)cc1,321.8%,19.6*,-17.2%,13.7,i,-12.2%
CCCOc1cc(N(CC)CC)ccc1/C=C(/C#N)c1nc2ccc(C)cc2[nH]1,7.38µM*,15.8,-25.5%,8.3,2.62µM*,21.2%
O=C(OCC(=O)N1CCCc2ccccc21)c1ccc(S(=O)(=O)C(F)F)cc1,?,.,.,.,-3.9%,.
COCCn1c(=O)c(-c2cccs2)nc2cnc(N3CCNCC3)nc21,.,.,-2.7%,.,.,.
COc1ccc(S(=O)(=O)N(C)C)cc1NC(=O)CSc1nncs1,0.0%,-1.2,2.8%,-2.2,9.8%,3.1%
COC(=O)Cn1cnc2c(oc3ccccc32)c1=O,45.6%,36.5*,5.9%,41.0*,46.7%,-24.2%
Cc1ccc(S(=O)(=O)N2CCN(C(=O)COC(=O)CCOc3ccccc3C)CC2)c(C)c1,?,.,.,.,12.2%,.
N#Cc1ccc(OCC(=O)NNC(=S)NC2CCCCC2)cc1,-7.8%,.,.,.,-18.3%,.
C#CCOCCOCCOCCNc1nc(N2CCN(C(=O)Cn3cc(CCCCN)nn3)CC2)nc(N2CCN(C(=O)Cn3cc(CC(C)O)nn3)CC2)n1 (stereo not given),11.3%,-2.7,-20.7%,-10.6,-17.6%,10.6%
COC(=O)NC1CSCC1OC(=O)CCN1C(=O)c2ccccc2C1=O (stereo not given),-4.4%,-5.7,4.3%,17.6,.,-0.6%
COC(=O)/C=C/c1cnc[nH]1,-7.0%,-0.2,?,1.1,-32.6%,40.4%
COc1ccc(C(C#N)N2CCC(c3ccccc3)=N2)cc1 (stereo not given),47.2%,20.7*,-20.8%,43.3*,33.7%,3.6%
Cc1ccc(S(=O)(=O)N(Cc2cccc(F)c2)C(=O)N2CCN(C)CC2)cc1,3.7%,.,.,.,13.0%,.
CS(=O)(=O)N(Cc1nc(-c2ccc(F)cc2)no1)c1ccccc1Cl,?,.,.,.,-18.8%,.
CCCc1cc2c(=O)c(-c3ccc4c(c3)OCCO4)coc2cc1OS(C)(=O)=O,91.5%,56.0*,-7.5%,44.7*,?,12.7%
